ATXN2 expr inh: Primary qHTS for Inhibitors of ATXN expression; HEK-293 ATXN2-luciferase reporter, luminescence, 24 h; Potency, µM (titrated, usually from 57 µM), inactives show at the highest dose activity change, negative = inhibition, usual class: inhibitors; 0.72% of 360,000 active; AID 1745845, 2022; also: % is scaled to controls: 0 for no effect and ±100 for the full control effect; nearly all actives have a fitted effect of over 55% in size
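qHTS (up to 57 uM final) was run with 24 h compound exposure of reporter cells at 37 °C. Each well was multiplexed: SteadyGlo luminescence measured ATXN2-luciferase expression after a fluorogenic Gly-Phe-AFC viability readout (25 uM final).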
ATXN viability: Viability Counterscreen for Primary qHTS for Inhibitors of ATXN expression. Potency, µM (doses to about 56.7 µM), usual class: cytotoxic. S2 cells (HEK-293 line with an ATXN2-luciferase reporter) viability, CellTiter-Fluor protease fluorescence, 24 h. AID 651635, 2014. 0.49% of 400,000 active; also: nearly all actives have a fitted effect of over 40% in size
Nrf2 block: Nrf2 qHTS screen for inhibitors; A549 ARE-Fluc reporter, luciferase luminescence, 18-24 h; Potency, µM (highest dose often 46 µM), inactives show at the highest dose activity change, negative = inhibition, most hits filed as inhibitors; 2.1% of 360,000 active; AID 504444, 2011; also: % is scaled to controls: 0 for no effect and ±100 for the full control effect; nearly all actives have a fitted effect of over 60% in size
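Nrf2 activity is the BugLite luminescence, read 15 min after reagent at room temperature, following CellTiter-Fluor cytotoxicity readout (30 min, 37C). Compound titrations were applied for 18-24 h to 5000 A549 ARE_Fluc cells/well in 5% FBS OPTI-MEM.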
Nrf2 ARE act: qHTS of Nrf2 Activators; AREc32 ARE-luciferase reporter (MCF7-derived line), luminescence, 24 h; Potency, µM (top dose mostly 46.1 µM), inactives show top-dose activation, most hits filed as activators; 0.31% of 410,000 active; also: % of control where 0% means no effect; nearly all actives have a fitted effect of over 65% in size
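Each well held 1000 AREc32 cells, which were incubated with compound for 24 hr at 37 deg C after overnight attachment, and ARE reporter activity was quantified by firefly luciferase luminescence.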
A549 viability: Nrf2 qHTS screen for inhibitors: counterscreen for cytotoxicity; Potency, µM (doses to about 46 µM), for the others: at the top dose activity change, negative = cytotoxicity, usual class: inhibitors; AID 504648, 2011; 0.16% of 390,000 active; A549 ARE-Fluc cells, CellTiter-Fluor viability, 18-24 h; also: % is scaled to controls: 0 for no effect and ±100 for the full control effect
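Cytotoxicity counterscreen: CellTiter-Fluor fluorescence was measured in A549 ARE_Fluc cells after 18-24 h of compound exposure in a concentration series. The subsequent BugLite luminescent read reports ARE-luciferase activity.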
Starred values were filed as active, the others as inactive; i = inactive; u = inconclusive; x = no result shown; ! = a repeat was not active; [ ] = another dose, or the depositor's remark. Shown are actives, neighbours in structure and some others; about 2.9% of the full set was active somewhere. Calls follow the shape of the dose curve; as a rule, active = well fitted curve in the direction sought with a large enough effect; inconclusive = small, poorly fitted or top-dose-only effect, or another doubt; inactive = no such curve, though single readings can be large; an effect the other way counts as inactive or inconclusive. Potency is read from the fitted curve at half-maximal effect.

SMILES	ATXN2 expr inh	ATXN viability	Nrf2 block	Nrf2 ARE act	A549 viability
Clc1ccc(C(c2ccc(Cl)cc2)n2cc[n+](CC(OCc3ccc(Cl)cc3Cl)c3ccc(Cl)cc3Cl)c2)cc1 (configuration not stated)	28.2µM*!	17.8µM*	u	-3.0%	u
Cn1c(=O)oc2cc(NC(=O)CCl)ccc21	u	x	u	7.94µM*	-27.8%
C[C@@H]1CN([C@@H](C)CO)C(=O)CCCn2nncc2CO[C@@H]1CN(C)C(=O)Oc1ccccc1	3.4%	i	x	-0.4%	x
COC1/C=C/C=C(\C)Cc2cc(O)c(Cl)c(c2)N(C)C(=O)CC(OC(=O)C(C)C)C2(C)OC2C(C)C2CC1(O)NC(=O)O2 (configuration not stated)	u	u	8.2µM*	-1.3%	u
Cc1cc(OCC(=O)N2CCC(C(=O)O)(c3ccccc3)CC2)c2c(C)c(C)c(=O)oc2c1	-16.0%	i	-5.0%	0.7%	2.5%
O=C(O)C(Cc1cnc[nH]1)NS(=O)(=O)c1ccc(Cl)cc1 (configuration not stated)	-1.2%	i	6.9%	0.0%[9.22 µM]	-3.9%
C[C@H]1CC[C@@H]2[C@@H](C)[C@H]3[C@H](C[C@H]4[C@@H]5CC=C6C[C@@H](O[C@@H]7O[C@H](CO)[C@H](O)[C@H](O[C@@H]8O[C@H](CO)[C@@H](O)[C@H](O)[C@H]8O)[C@H]7O[C@@H]7O[C@@H](C)[C@H](O)[C@@H](O)[C@H]7O)CC[C@]6(C)[C@H]5CC[C@]34C)N2C1	u	x	-21.5%	-3.3%	-17.5%
Cc1cccc(OCC(=O)N2CCN(Cc3cc(=O)n4nc(-c5ccccc5Cl)sc4n3)CC2)c1	12.7%	i	x	3.7%	13.8%
C=C1C(=O)O[C@H]2C[C@@H](C)[C@@H]3C=CC(=O)[C@@]3(C)C[C@H]12	6.31µM*	u	20.6µM*	-3.4%	u
O=c1[nH]c2ccccc2n1C1CCN(C(c2cccc3ccccc23)c2nnnn2-c2ccc3c(c2)OCCO3)CC1 (configuration not stated)	-22.1%	u	x	-1.3%	x
CCCCCN=C(N)N/N=C/c1c[nH]c2ccc(OC)cc12	5.62µM*!	17.8µM*	u	-3.8%	u
CCC1CN2CCc3cc(OC)c(OC)cc3C2CC1CC1NCCc2c1[nH]c1ccc(O)cc21 (configuration not stated)	0.0075µM*	u	0.517µM*	-1.7%	1.16µM*
CC[n+]1c(SC)ccc2cc(OC)ccc21	-7.3%	i	18.4µM*	-0.3%	u
C[C@]12CCC3[C@@H](CCC4=CC(=O)CC[C@@]43C=O)C1CCC2=O (some centres not stated)	x	i	-19.3%	9.2%	11.0%
c1ccc2c(c1)OCC(C1=NCCN1)O2 (configuration not stated)	u	12.6µM*!	-6.4%	u	-6.4%
CC[C@@H]1[C@@H](C)O[C@@](O)([C@@H](C)[C@H](O)[C@H](C)[C@H]2OC(=O)C=CC=C[C@@H](C)[C@@H]([C@@H](C)[C@@H](O)[C@H](C)[C@@]3(O)C[C@H](O[C@H]4C[C@H](O)[C@H](O)[C@H](C)O4)[C@H](CC)[C@@H](C)O3)OC(=O)C=CC=C[C@@H]2C)C[C@H]1O[C@H]1C[C@H](O)[C@H](O)[C@H](C)O1	0.968µM*	x	x	x	x
COc1ccc(C(=O)NCCn2cc(SCc3ccc(C(F)(F)F)cc3)c3ccccc32)cc1OC	-24.1%	i	18.4µM*	0.2%	-20.0%
O=C(Nc1ccc(F)cc1)[C@@H](c1ccccc1)N1Cc2ccccc2C1=O	-10.4%	u	5.3%	0.1%	-9.7%
CCn1cc(C(=O)NCCc2ccc(OC)c(OC)c2)c(=O)c2cc(S(=O)(=O)N(C)C3CCCCC3)ccc21	u	x	u	0.2%	-19.2%
C=C1C(=O)O[C@H]2[C@H]1[C@H](OC(=O)CC(=O)O[C@@H]1C[C@@H](C)[C@@H]3C=CC(=O)[C@@]3(C)[C@H]3OC(=O)C(=C)[C@H]13)C[C@@H](C)[C@H]1C=CC(=O)[C@]12C	u	u	9.3%	u	-5.7%
CN(Cc1ccccc1)C(=O)c1ccc(NC(=O)C2CCN(C(=O)OC(C)(C)C)CC2)cc1	25.1µM*	u	16.4µM*	3.0%	-5.0%
CC12CCCCC1N(O)CN2O (configuration not stated)	-7.6%	i	-13.0%	2.3%	-3.9%
COc1ccc(CC(=O)N2C[C@H]3C[C@@H](C2)c2cccc(=O)n2C3)cc1	4.1%	i	0.1%	-0.6%	2.8%
CC(Cc1ccccc1)/[N+]([O-])=C\c1ccc(C(F)(F)F)cc1 (configuration not stated)	11.9%	i	u	0.5%	15.8%
Cc1ccc(-c2ccc(=O)n(CC(=O)N3CCC4(CC3)OCCO4)n2)cc1	-10.3%	i	-9.5%	-0.8%	-4.0%
SMILES	ATXN2 expr inh	ATXN viability	Nrf2 block	Nrf2 ARE act	A549 viability
Cc1ccccc1OP(=O)(Oc1ccccc1C)N1CCOCC1	-13.0%	i	x	-0.6%	x
Cc1ccc(C[n+]2c(-c3ccc(C)cc3)cc(-c3ccc(C)cc3)cc2-c2ccc(C)cc2)cc1	u	x	5.17µM*	-3.5%	18.4µM*
Oc1cccc2cccnc12	11.2µM*!	12.6µM*!	-7.9%	x	-8.8%
OCc1cccc[n+]1CCc1ccccc1	3.3%	i	7.31µM*	-0.1%	-1.7%
C[n+]1c(-c2ccccc2)cc(CCCCc2cc(-c3ccccc3)[n+](C)c(-c3ccccc3)c2)cc1-c1ccccc1	u	i	-15.0%	0.1%	-10.2%
CC1CCCCC1NC1CCN(C)CC1 (configuration not stated)	x	u	-32.5%	-0.8%	-17.5%
Cc1ccc(-n2ncc(C(=O)N3CCN(c4ccc(Cl)cc4)CC3)c2C2CCN(C(=O)OC(C)(C)C)CC2)c(C)c1	-9.1%	i	14.6µM*	0.4%	-28.3%
Cc1c(P(=S)(c2ccccc2)c2ccccc2)[n+]2ccccc2n1C	-3.1%	i	-0.7%	-0.4%	4.2%
Cc1ccc(-c2cc(-c3ccccc3)cc(-c3ccccc3)[n+]2-c2ccc(C(=O)O)cc2)cc1	4.7%	i	4.7%	-0.5%	1.7%
C[C@H]1CCC[C@@H](O)CCC/C=C/c2cc(O)cc(O)c2C(=O)O1	14.1µM*	u	u	-0.5%	-8.2%
C/C(=N\N1CCCCC1c1cccnc1)c1c(O)n(C2CCCCC2)c(=S)[nH]c1=O (configuration not stated)	-14.6%	i	u	0.6%	-25.1%
O=C(CCCc1nc(-c2ccc(Cl)cc2)no1)NCC1CCCO1 (configuration not stated)	-29.5%	i	13µM*	0.3%	-5.5%
C=C1C(=O)O[C@@H]2C[C@@H](C)[C@@H]3C4OC4C(=O)[C@@]3(C)[C@@H](O)[C@H]12 (some centres not stated)	3.16µM*	3.55µM*	u	-3.3%	u
O=C(CN1CCN(c2ncc(C(F)(F)F)cc2Cl)CC1)N1CCN(c2ncc(C(F)(F)F)cc2Cl)CC1	-28.4%	u	11.2µM*	0.3%	u
O=[N+]([O-])c1nccn1CC(O)CN1CC1 (configuration not stated)	4.9%	i	x	-0.7%	x
Cc1ccccc1-[n+]1c(-c2ccccc2)cc(-c2ccccc2)cc1-c1ccccc1	u	12.6µM*	11.6µM*	-1.1%	u
Cc1nnc2n1-c1sc(CCc3ccc(CC(C)C)cc3)cc1C(c1ccccc1Cl)=NC2C (configuration not stated)	35.5µM*	31.6µM*	x	x	x
